Results filed as inconclusive are left out. Activity calls are given as the source filed them. The calls were made as follows: active = hit-call score of the fitted dose curve at least 0.9, where 1 is the maximum; inconclusive = response in the unintended direction; inactive = score below 0.9.
The compounds below were run against Androgen receptor (Homo sapiens) (UniProt P10275) (assay: ATG_AR_TRANS: Attagene TRANS-FACTORIAL HepG2 Assay for human Androgen Receptor (AR) (AID 2282973)). Settings: HepG2 Attagene TRANS-FACTORIAL AR reporter transcription.
Method: ATG_TRANS is a cell-based, multiplexed-readout assay that uses HepG2, a human liver cell line, with measurements taken at 24 hours after chemical dosing in a 24-well plate.ATG_AR_TRANS is one of 30 assay component(s) measured or calculated from the ATG_TRANS assay. It is designed to make measurements of mRNA induction, a form of inducible reporter, as detected with fluorescence intensity signals by Reverse transcription polymerase chain reaction (RT-PCR) and Capillary electrophoresis technology.Data from the assay component ATG_AR_TRANS was analyzed into 1 assay endpoint. This assay endpoint, ATG_AR_TRANS, was analyzed in the positive analysis fitting direction relative to DMSO as the negative control and baseline of activity. Using a type of inducible reporter, measures of mRNA for gain-of-signal activity can be used to understand the reporter gene at the transcription factor-level as they relate to the gene AR. Furthermore, this assay endpoint can be referred to as a primary readout, because this assay has produced multiple assay endpoints where this one serves a reporter gene function. To generalize the intended target to other relatable targets, this assay endpoint is annotated to the nuclear receptor intended target family, where the subfamily is steroidal.
Human liver HepG2 cells are transiently transfected with multiple reporter transcription units (MRTUs) in 6-well plates using FuGene 6 reagent (Roche; 3 ml FuGene/1 mg DNA). The MRTU constructs are regulated by a cis-regulating element (promoter). […] A major difference between the CIS and TRANS system is that in CIS activities of endogenous TFs are measured, whereas the TRANS assay evaluates changes in activities of exogenous, chimeric NR-Gal4 proteins. […] At the end of 24 hour incubation, total RNA was isolated using TriZol reagent (Invitrogen). The isolated RNA is then reverse-transcribed using oligo(dT) primer and Mo-MLV reverse transcriptase (Invitrogen) with DNAse I (Ambion) treatment for 30 min. The one-tenth of the produced cDNA was amplified by PCR using Taq DNA polymerase (Invitrogen) and two reporter sequence-specific primers. The PCR products were fluorescently labeled by primer extension with 6-arboxyfluorescein (6-FAM) 5'-labeled reporter sequence-specific primer (2 min at 95 C, 20 s at 68 C and 10 min at 72 C) and these products were digested with 5U of HpaI (New England Biolabs) for 2h at 37 C. The fragments were purified using Qiaquick PCR columns (Qiagen), analyzed on an ABI 3130xL genetic analyzer (Applied Biosystems) with peak positions identified by using a set of X-rhodamine (ROX)-labeled MapMarker1000 molecular weight standards (BioVentures). The raw capillary electrophoresis data was processed using Attagraph software (Attagene).

Sequence of Androgen receptor (Homo sapiens) (P10275 whole entry, looked up): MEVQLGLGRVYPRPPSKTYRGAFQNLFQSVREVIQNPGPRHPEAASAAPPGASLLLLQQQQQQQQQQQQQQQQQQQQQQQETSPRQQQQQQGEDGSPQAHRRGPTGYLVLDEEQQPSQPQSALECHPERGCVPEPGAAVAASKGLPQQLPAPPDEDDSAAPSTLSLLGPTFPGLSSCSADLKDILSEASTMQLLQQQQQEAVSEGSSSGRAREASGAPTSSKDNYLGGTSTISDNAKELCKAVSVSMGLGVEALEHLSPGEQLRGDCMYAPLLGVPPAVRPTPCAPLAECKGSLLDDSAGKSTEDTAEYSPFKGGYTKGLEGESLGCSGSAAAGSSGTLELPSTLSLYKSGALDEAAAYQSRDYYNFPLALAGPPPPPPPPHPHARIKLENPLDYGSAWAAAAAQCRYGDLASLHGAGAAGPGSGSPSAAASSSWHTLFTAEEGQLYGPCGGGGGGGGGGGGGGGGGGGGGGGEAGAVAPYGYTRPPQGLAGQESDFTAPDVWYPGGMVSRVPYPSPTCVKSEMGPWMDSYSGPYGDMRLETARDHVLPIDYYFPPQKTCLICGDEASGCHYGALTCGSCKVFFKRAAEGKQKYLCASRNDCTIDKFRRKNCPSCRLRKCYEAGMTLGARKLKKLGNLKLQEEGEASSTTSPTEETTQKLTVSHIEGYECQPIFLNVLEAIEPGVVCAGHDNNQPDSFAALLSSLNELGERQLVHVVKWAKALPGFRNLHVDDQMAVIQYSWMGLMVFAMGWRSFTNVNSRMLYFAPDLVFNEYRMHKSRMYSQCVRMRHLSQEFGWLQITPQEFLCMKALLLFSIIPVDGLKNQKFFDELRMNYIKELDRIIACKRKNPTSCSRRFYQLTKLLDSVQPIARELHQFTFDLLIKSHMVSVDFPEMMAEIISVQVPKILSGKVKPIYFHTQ

| Compound | outcome |
| --- | --- |
| O=S(=O)(c1ccc(OCc2ccccc2)cc1)c1ccccc1O | inactive |
| FC(F)=C(F)C(F)(F)C(F)(F)C(F)(F)C(F)(F)C(F)(F)C(F)(F)F | inactive |
| COc1cc(C=O)ccc1O | inactive |
| Cc1cccc([N+](=O)[O-])c1C | inactive |
| FC1CC(F)(F)C(F)(F)C1(F)F (stereo not given) | inactive |
| C#CC(C)N(C)C(=O)Nc1ccc(Cl)cc1 (stereo not given) | inactive |
| Cc1cc(O)c(C(C)(C)C)cc1C(C)(C)C | inactive |
| O=CC(F)(F)C(F)(F)C(F)(F)C(F)F | inactive |
| CCO[Si](C)(C)OCC | inactive |
| Cc1cc(=O)[nH]c(C(C)C)n1 | inactive |
| CCC(C)c1cc([N+](=O)[O-])cc([N+](=O)[O-])c1OC(=O)OC(C)C (stereo not given) | inactive |
| COCC(C)N (stereo not given) | inactive |
| CCCCCCCCCC(C)=O | inactive |
| NC(C(F)(F)F)C(F)(F)F | inactive |
| CCCCOC(=O)c1ccc(O)cc1 | inactive |
| CCc1c(C)cc(N)c(CC)c1N | inactive |
| Cc1ccc(C2OC[C@@H]3OC(c4ccc(C)cc4)O[C@H]([C@H](O)CO)[C@@H]3O2)cc1 (stereo not given in full) | inactive |
| CCOc1ccc(NC(C)=O)cc1 | inactive |
| COc1ccc(C)cc1N | inactive |
| CCCCCC(=O)O | inactive |

| Compound | outcome |
| --- | --- |
| NCC(F)(F)C(F)(F)C(F)(F)C(F)(F)C(F)(F)C(F)(F)F | inactive |
| C[Si]1(C)O[Si](C)(C)O[Si](C)(C)O1 | inactive |
| CC(=O)OC1CCCCC1C(C)(C)C (stereo not given) | inactive |
| Nc1c(Cl)cc(Cl)cc1[N+](=O)[O-] | inactive |
| c1cc(OCC2CO2)ccc1Cc1ccc(OCC2CO2)cc1 (stereo not given) | inactive |
| CC1=CCC2C(C1)C2(C)C (stereo not given) | inactive |
| O=C(O)C(F)(F)OC(F)(F)C(F)(F)OC(F)(F)C(F)(F)OC(F)(F)C(F)(F)C(F)(F)C(F)(F)F | inactive |
| CCCCC1CCC(O)CC1 (stereo not given) | inactive |
| CC1=Nc2ccc3ccccc3c2C1(C)C | inactive |
| OCC1CCC(CO)CC1 (stereo not given) | inactive |
| O=S(=O)(O)CCC(F)(F)C(F)(F)C(F)(F)C(F)(F)F | inactive |
| Cn1c(=O)[nH]c2ncn(C)c2c1=O | inactive |
| C=CC(=O)OCCN(CC)CC | inactive |
| COc1cc(C(=O)NC2CCN(C)CC2)ccc1Nc1ncc2c(n1)N(C1CCCC1)CC(F)(F)C(=O)N2C | inactive |
| Clc1cc(Cl)c(-c2c(Cl)c(Cl)cc(Cl)c2Cl)cc1Cl | inactive |
| CCC(CC)CO | inactive |
| O=C=Nc1cccc2c(N=C=O)cccc12 | inactive |
| COC(OC(C)=O)c1ccccc1 (stereo not given) | inactive |
| CCN(CC)c1ccc(C(=C2C=CC(=[N+](CC)CC)C=C2)c2ccc(S(=O)(=O)O)cc2S(=O)(=O)[O-])cc1 | inactive |
| COCC1CCC(CO)CC1 (stereo not given) | inactive |

— PubChem BioAssay (EPA / NIEHS)
